# Test results taken from PubChem BioAssay AID449762 (Southern Research Specialized Biocontainment Screening …, 2010).
# The campaign covered roughly 330,000 compounds. About 1,900 (0.58%) were called active. Roughly 4% stayed inconclusive and do not appear here. No stated cut-off is given here; in the data, inconclusive means inhibition above about 70% without an active follow-up result; inactive means below that. The list is a sample of the results. Results with a measured potency or affinity are listed apart.
# Assay: M. tuberculosis growth inhibition, HTS (AID 449762);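 further: bacterial growth assessed after seven days of incubation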
# Conditions: M. tuberculosis H37Rv growth inhibition, 7H9 media; at 25 µM; active compounds read high
row,Structure (SMILES),inhibition
1,CSCCC(NC(=O)COc1ccccc1)C(=O)N1CCN(C(C)=O)CC1 (stereo not given),4.67% (inactive)
2,Cc1nc2ccccn2c1C(=O)N/N=C/c1ccccc1,-1.76% (inactive)
3,Cc1ccc(NC(=O)c2c(C)nc3ccccn23)cc1C,-2.44% (inactive)
4,CCOC(=O)N1CCN(C(=O)COC(=O)Cc2ccc(OC)cc2)CC1,-5.2% (inactive)
5,CC(C)CNC(=O)c1cccc(NC(=O)Cc2ccc(Cl)cc2)c1,-1.92% (inactive)
6,CCc1nc(C)cn1S(=O)(=O)c1cc(F)ccc1OC,0.63% (inactive)
7,Cc1ccc(OS(=O)Nc2cccc3nccnc23)cc1 (stereo not given),49% (inactive)
8,Fc1ccc(Nc2cccc3nccnc23)cc1,7.88% (inactive)
9,CNC(=S)NNC(=O)c1cc(-c2cccnc2)nc2ccccc12,-1.9% (inactive)
10,COc1ccc(NC(=O)COC(=O)CCc2ccc(S(=O)(=O)N3CCOCC3)cc2)c(OC)c1,-0.81% (inactive)
11,Cc1[nH]n(-c2ccccc2)c(=O)c1C(=O)c1ccccc1,1.23% (inactive)
12,Cc1[nH]n(-c2ccccc2)c(=O)c1C(=O)c1ccc(Cl)cc1,67.2% (inactive)
13,CCCSc1cc(NCCOC(C)=O)c([N+](=O)[O-])c2nonc12,14.4% (inactive)
14,COC(=O)CCSc1cc(NCCOC(C)=O)c([N+](=O)[O-])c2nonc12,27.1% (inactive)
15,O=c1cc(CO)oc(C(Nc2ccccn2)c2cccc(F)c2)c1O (stereo not given),-4.25% (inactive)
16,Cc1ccc(-n2ccnc2SCC(=O)c2c(N)n(C3CC3)c(=O)[nH]c2=O)cc1C,-3.24% (inactive)
17,CC(OC(=O)CCC(=O)c1cccs1)C(=O)Nc1ccccc1[N+](=O)[O-] (stereo not given),-1.97% (inactive)
18,COc1ccc(OCCCC(=O)OC(C)C(=O)Nc2ccc(NC(C)=O)cc2)cc1 (stereo not given),-25.7% (inactive)
19,O=C(CC12CC3CC(CC(Br)(C3)C1)C2)Nc1cccc(S(=O)(=O)NC2=NCCC2)c1,7.59% (inactive)
20,CC(C)(C)NC(=S)N1CCn2cccc2C1c1cccnc1 (stereo not given),-4.33% (inactive)

row,Structure (SMILES),inhibition
1,O=C(N/N=C/c1ccc2ncccc2c1)c1cccc([N+](=O)[O-])c1,10.3% (inactive)
2,CCCCNC(=O)CSc1nc2cc3c(cc2c(=O)n1Cc1ccco1)OCO3,-13% (inactive)
3,COC(=O)COc1ccc(/C=C2/NC(=O)N(CC(=O)OC)C2=O)cc1,0.75% (inactive)
4,CCN1C(=O)/C(=C/c2ccc(N3CCCC3)cc2)NC1=S,-3.08% (inactive)
5,CN(CC(=O)Nc1c(Cl)cccc1Cl)C(=O)Cc1cccs1,-16.5% (inactive)
6,O=C(Nc1cccc(-c2nc3ccccc3s2)c1)c1cc(=O)c2ccccc2o1,10.9% (inactive)
7,Cn1ncc([N+](=O)[O-])c1C(=O)Nc1cccc(Cl)c1,-25.5% (inactive)
8,Cc1nc2c3ccccc3nc(NNC(=O)CCC(=O)N3CCC(C)CC3)n2n1,-3.15% (inactive)
9,Cc1nonc1OCCN1CCN(c2ccc([N+](=O)[O-])cc2)CC1,9.04% (inactive)
10,Cc1ccc(S(=O)(=O)Nc2ccc(C(N)=O)cc2)cc1[N+](=O)[O-],-1.5% (inactive)
11,CCCNc1ccc(C(=O)OCC)cc1[N+](=O)[O-],-11.2% (inactive)
12,CCOC(=O)c1ccc(NC(C)=O)c([N+](=O)[O-])c1,-9.36% (inactive)
13,O=C(/C=C/c1ccccc1)N/C(=C/c1ccccc1)C(=O)Nc1cccc(C(=O)O)c1,-8.21% (inactive)
14,Nc1cc2c(cc1C(=O)c1ccc(Cl)cc1)OCCO2,4.52% (inactive)
15,O=C(COc1ccc(Cl)cc1Cl)N/N=C/c1cccnc1,-6.12% (inactive)
16,CN(C)c1ccc(NC(=O)c2ccncc2)c2ccccc12,-1.45% (inactive)
17,COc1cc(OC)cc(C(=O)Nc2ccc(N(C)C)c3ccccc23)c1,1.99% (inactive)
18,CCOC(=O)C1=C(C)Nc2nc(C)nn2C1c1ccc(C)cc1 (stereo not given),5.22% (inactive)
19,CCCCN(CCCC)Cc1ccc(C(=O)NNC(=O)Nc2ccc(F)cc2)o1,4.32% (inactive)
20,Cc1ccc(S(=O)(=O)NC(CC(C)C)C(=O)N2CCCC2)cc1 (stereo not given),-3.51% (inactive)

row,Structure (SMILES),inhibition
1,CC(=O)Nc1ccc(S(=O)(=O)N[C@@H](C)C(=O)N2CCN(C/C=C/c3ccccc3)CC2)cc1,-13.2% (inactive)
2,COc1ccc(-c2ccc(-c3nnn(CC(C)=O)n3)cc2)cc1,12.6% (inactive)
3,COc1cccc(CN(C)C(=O)C(CCSC)NS(=O)(=O)c2ccc3c(c2)OCCO3)c1OC (stereo not given),-2% (inactive)
4,CCCCn1cnc2c(oc3nc4c(cc32)CCCC4)c1=O,5.81% (inactive)
5,Oc1ccc2ccccc2c1N=Nc1ccccc1F,-3.05% (inactive)
6,Oc1ccc2ccccc2c1/C=N/c1nccs1,0.82% (inactive)
7,CCOC(=O)c1sc(NC(=O)C(OC(C)=O)c2ccccc2)nc1C (stereo not given),-4.59% (inactive)
8,O=C(O)c1cc(C(F)(F)F)nc2c(C(F)(F)F)cccc12,-3.33% (inactive)
9,COc1ccc(OC)c(C(O)C2CCCCN2)c1 (stereo not given),0.57% (inactive)
10,Cc1sc2nc(-c3ccc(Br)cc3)oc(=O)c2c1C,7.29% (inactive)
11,O=C1[C@@H]2Cc3c([nH]c4ccccc34)CN2C(=O)CN1CCCCCO,-3.43% (inactive)
12,c1ccc(Nc2ccccc2Nc2ccccn2)nc1,-3.39% (inactive)
13,c1ccc(Nc2ccccn2)nc1,4.45% (inactive)
14,O=C(NC1CCS(=O)(=O)C1)/C(=C/c1ccco1)NC(=O)c1ccccc1 (stereo not given),-0.22% (inactive)
15,CCC[C@H](N[C@@H](CCC)[C@H](O)c1ccccc1)[C@H](O)c1ccccc1,-2.74% (inactive)
16,O=C(Nc1ccc(F)cc1)c1ccc(S(=O)(=O)NCC2CCCO2)cc1 (stereo not given),0.17% (inactive)
17,Cc1ccc(OCCNC(=O)CCNS(=O)(=O)c2ccc3ccccc3c2)cc1,1.14% (inactive)
18,Cc1nn(C)c(C)c1NC(=O)c1cc2nc(-c3ccco3)cc(C(F)(F)F)n2n1,-8.4% (inactive)
19,O=C(Nc1cnn(Cc2ccccc2)c1)c1cc2nc(-c3ccco3)cc(C(F)(F)F)n2n1,1.16% (inactive)
20,COCCCN1C(=O)c2ccc(C(=O)NCCc3ccccc3)cc2C1=O,0.01% (inactive)
